Data from PubChem BioAssay (EPA / NIEHS).
Calls of active or inactive are those of the source. The calls were made as follows: active = hit-call score of the fitted dose curve at least 0.9, where 1 is the maximum; inactive = score below 0.9.

Test: CCTE_Simmons_MITO_max_resp_rate: CCTE's HepG2 Seahorse XF Respirometric Screening Assay at Maximal Respiratory State [uncoupled], Simmons Lab (AID 2284002)
Settings: actives raise or lower the signal
Experimental: CCTE_Simmons_MITO is cell-based, respirometric assay using HepG2 cells and a Seahorse XF Analyzer to measure oxygen consumption rates over four temporal phases spanning a total of 72 minutes: pre-injection (pre-treatment), basal (following test compound injection), maximal (following FCCP uncoupler injection), and inhibited (following rotenone/antimycin A injection)CCTE_Simmons_MITO_max_resp_rate is one of 4 assay components calculated from the CCTE_Simmons_MITO assay. It is designed to make measurements of maximal respiration using a form of respirometric reporter, as detected with […] signals by Seahorse XF96 technology. Data from the assay component CCTE_Simmons_MITO_max_resp_rate was analyzed at the endpoint, CCTE_Simmons_MITO_max_resp_rate_OCR, with bidirectional fitting relative to DMSO as the negative control and baseline of activity. Using a type of respirometric reporter, measures of maximal respiration for gain or loss-of-signal activity can be used to understand cellular oxygen consumption as it relates to cellular respiration. To generalize the intended target to other relatable targets, this assay endpoint is annotated to the mitochondria intended target family, where the subfamily is respiration.
Test chemicals were administered as a titrated series of 7 concentrations from 125 nM up to 100 uM [final] prior to kinetic endpoint detection at 6 minute intervals [3 min mix followed by 3 minutes measure] for 72 minutes. Three biological replicates of technical singles were run for every chemical concentration tested. Dimethylsulfoxide [DMSO] was used as the vehicle control. The electron transport chain inhibitor fenpyroximate was used as the positive control for decreased basal respiration and was administered as a titrated series of 6 concentrations from 250 nM up to 2.75 uM [final] with technical triplicates for the top concentration only. The uncoupler 2,4-dintirophenol was used as the positive control for increased basal respiration and was administered as a titrated series of 6 concentrations from 938 nM up to 40 uM [final] with technical triplicates for the top concentration only. A Seahorse XF Analzyer is required to measure the response.

Row | Compound | AC50 | outcome
1 | CC(C)(C)c1cc(O)c(C(C)(C)C)cc1O | 36.7 µM (active) | 
2 | Cc1oc(-c2ccccc2)nc1CCOc1cccc2c1ccn2CCC(=O)O |  | inactive
3 | COc1ccc2c(c1)c(CC(=O)O)c(C)n2C(=O)c1ccc(Cl)cc1 |  | inactive
4 | Cc1cccc(Nc2cc(Cl)nc(SCC(=O)O)n2)c1C |  | inactive
5 | COc1cc(S(=O)(=O)O)c(C)cc1N=Nc1c(O)ccc2cc(S(=O)(=O)O)ccc12 |  | inactive
6 | COc1ccc(S(=O)(=O)N2C(=O)[C@@](c3ccccc3OC)(N3C[C@H](O)C[C@H]3C(=O)N(C)C)c3cc(Cl)ccc32)c(OC)c1 |  | inactive
7 | Cc1c(C(=O)O)c(O)cc2c1C(=O)c1c(O)c([C@@H]3O[C@H](CO)[C@@H](O)[C@H](O)[C@H]3O)c(O)c(O)c1C2=O |  | inactive
8 | CCCCC(CC)COC(=O)CC(C(=O)OCC(CC)CCCC)S(=O)(=O)O (stereo not given) | 85.2 µM (active) | 
9 | CN[C@H]1CC[C@@H](c2ccc(Cl)c(Cl)c2)c2ccc(S(N)(=O)=O)cc21 |  | inactive
10 | C=CCOC(=O)c1ccccc1C(=O)OCC=C |  | inactive
